Bioassay records: PubChem BioAssay, National Center for Advancing Translational Sciences (NCATS)
LMNA splice mod: modulators of lamin A splicing; actives 0.01% (n = 200,000); HeLa LMNA splicing GFP/RFP minigene ratio, 48 h; Potency, µM (titrated, usually from 46.1 µM), inactives show top-dose ratio change, negative = inhibition, actives largely listed as inhibitors; active means well fitted inhibition curve with a large enough effect in the signal ratio, with a control signal flat, not every such curve was filed as active; inconclusive means small, poorly fitted or top-dose-only effect, or effect the other way, or a change in a side signal; the % refers to the signal ratio; further: potency means the concentration at half of the fitted maximal effect
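S3 HeLa stable clones carrying a lamin A-EGFP splicing minigene plus DsRed2 were seeded at 600 cells/well in Opti-MEM with 2% FBS, pin-dosed and incubated 48 h at 37°C. Acumen cytometry (488 nm) gave the GFP/RFP total-intensity ratio.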
KinaseGlo FLuc: blocks Kinase-Glo luciferase, a counter-screen artifact | actives 0.28% (n = 200,000) | Potency, µM (doses to about 38.3 µM), for inactives: at the top dose activity change, negative = inhibition, actives largely listed as inhibitors | Kinase-Glo luciferase, ATP luminescence, 8 min | Q27757 | AID 1379; active means well fitted inhibition curve with a large enough effect; inconclusive means small, poorly fitted or top-dose-only effect; further: potency means the concentration at half of the fitted maximal effect; nearly all actives have a fitted effect of over 60% in size
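Substrate mix (final 50 mM imidazole pH 7.2, 50 mM KCl, 7 mM MgCl2, 10 uM ATP, 0.01% Tween 20, 0.05% BSA) plus pin-tool compound, then Kinase-Glo detection mix; 8 min ambient, luminescence read.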
ALDH1A1 inh: blocks purified human ALDH1A1 activity | Purified ALDH1A1, NADH fluorescence, propionaldehyde substrate | Potency, µM (top dose mostly 75.3 µM), for the others: top-dose activity, negative = inhibition, usual class: inhibitors | actives 7.3% (n = 220,000);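 further: potency means the concentration at half of the fitted maximal effect; plate controls were no enzyme wells and a reference inhibitor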
Target sequence (P00352 whole entry, looked up): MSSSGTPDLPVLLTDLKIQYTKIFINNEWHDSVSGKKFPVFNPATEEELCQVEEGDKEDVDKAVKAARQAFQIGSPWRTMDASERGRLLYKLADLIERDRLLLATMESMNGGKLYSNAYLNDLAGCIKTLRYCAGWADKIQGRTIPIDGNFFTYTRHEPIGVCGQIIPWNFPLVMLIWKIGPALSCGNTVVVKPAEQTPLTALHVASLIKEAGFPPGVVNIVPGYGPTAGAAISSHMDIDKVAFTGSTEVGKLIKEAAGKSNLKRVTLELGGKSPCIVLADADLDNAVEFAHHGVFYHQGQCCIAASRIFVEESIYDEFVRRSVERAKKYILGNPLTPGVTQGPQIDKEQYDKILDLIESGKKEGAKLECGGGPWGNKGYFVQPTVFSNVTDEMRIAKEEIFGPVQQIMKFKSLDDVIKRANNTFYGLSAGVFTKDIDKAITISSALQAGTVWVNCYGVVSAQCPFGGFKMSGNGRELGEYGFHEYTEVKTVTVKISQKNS
HPGD inh: inhibitors of human 15-hydroxyprostaglandin dehydrogenase (HPGD); P15428; purified HPGD, NADH fluorescence kinetic, PGE2 substrate; Potency, µM, without a hit: top-dose activity change, negative = inhibition, hits mostly inhibitors; actives 4.3% (n = 150,000); AID 894; further: potency means the concentration at half of the fitted maximal effect
Target sequence (P15428 whole entry, looked up): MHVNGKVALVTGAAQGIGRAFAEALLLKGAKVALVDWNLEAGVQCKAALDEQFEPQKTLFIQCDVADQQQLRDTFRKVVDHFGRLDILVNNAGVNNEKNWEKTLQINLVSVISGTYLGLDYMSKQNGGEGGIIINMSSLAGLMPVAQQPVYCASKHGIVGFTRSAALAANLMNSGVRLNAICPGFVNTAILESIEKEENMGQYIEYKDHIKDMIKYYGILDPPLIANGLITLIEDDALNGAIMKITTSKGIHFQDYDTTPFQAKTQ
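NADH formation kinetics: reaction with 30 uM PGE2 and 1 mM NAD+ (final), 20 nM enzyme, Tris-HCl pH 8 with Tween 20, after 15 min compound preincubation at room temperature. Fluorescence change, last versus first of five reads.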
PNC inhibitor: blocks assembly of the perinucleolar compartment | activity change (PNC), negative = inhibition, % at 10 µM | PC3M PTB-GFP, PNC prevalence imaging, 16 h; active compounds read low | actives 3.1% (n = 140,000);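 active means readout at or below -70, meaning at least 70% loss of cells showing the perinucleolar compartment, a nuclear body marking cancer cells; inconclusive means readout between -30 and a set limit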;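 further: plate controls were DMSO wells for no effect and camptothecin positive control wells for full effect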
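Read-out is percentage of cells bearing a perinucleolar compartment, from automated 20x imaging of fixed, Hoechst-stained PC3M PTB-GFP cells. Cells were seeded 4 h, then exposed 16 h to compound (23 nl of library stock) in duplicate plates.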
An asterisk follows results filed as active; [ ] = dose if it differs, or a comment. An excerpt weighted towards active compounds, which were near 10% of everything screened. Unless noted, the call rests on the fitted dose curve; in most records, active means well fitted inhibition curve with a large enough effect (not every such curve was filed as active); inconclusive means small, poorly fitted or top-dose-only effect, or another doubt; inactive means no such curve, though single readings can be large or run the other way. Unless noted, on the % scale 0 is the no-effect control and ±100 the full control effect.

Results for CCn1c(C)c(C(C)=O)c(N2CCN(c3ccccc3)CC2)nc1=S ?
LMNA splice mod: -0.3%; KinaseGlo FLuc: 0.8%; ALDH1A1 inh: 11.2µM*; HPGD inh: -8.7%; PNC inhibitor: inconclusive

How did COc1ccc(Nc2nc(N3CCCCC3)c3ccccc3n2)cc1 do in these assays?
LMNA splice mod: inconclusive; KinaseGlo FLuc: -8.0%; ALDH1A1 inh: 12.6µM*; HPGD inh: inconclusive; PNC inhibitor: inconclusive

What do the screens show for `Cn1ccnc1SCC(=O)Nc1sccc1C#N`?
LMNA splice mod: 2.4%; KinaseGlo FLuc: -3.2%; ALDH1A1 inh: 25.1µM*; HPGD inh: -15.0%; PNC inhibitor: 63.7

Results for COc1cccc(OC)c1C(=O)NC(=S)Nc1ccc2c(c1)Cc1ccccc1-2 ?
LMNA splice mod: 3.0%; KinaseGlo FLuc: -3.9%; ALDH1A1 inh: 10µM*; HPGD inh: -16.5%; PNC inhibitor: inconclusive

What do the screens show for `O=C(O)COc1cnc2ccccc2n1`?
KinaseGlo FLuc: -2.7%; ALDH1A1 inh: -0.2%

What do the screens show for `O=c1cc(CSc2ccccc2)[nH]c2ccc(F)cc12`?
LMNA splice mod: -10.9%[46 µM]

Results for COc1ccc(CCNc2nc(SCc3ccccc3F)nc3ccccc23)cc1OC ?
LMNA splice mod: -3.2%[46 µM]

Results for CC(O)/C=C/c1cccc[n+]1C (stereo not drawn) ?
LMNA splice mod: 18.0%; KinaseGlo FLuc: -4.3%; ALDH1A1 inh: 25.1µM*; HPGD inh: -10.9%; PNC inhibitor: inconclusive

Results for O=S(=O)(c1ccc(NC(=S)NN=C2CCCCC2)cc1)N1CCOCC1 ?
LMNA splice mod: -14.4%[46 µM]; KinaseGlo FLuc: -3.4%; ALDH1A1 inh: 14.1µM*

Results for O=C(c1cnn2c(C(F)(F)F)cc(-c3ccco3)nc12)N1CCCCCC1 ?
LMNA splice mod: -0.7%; KinaseGlo FLuc: -2.6%; ALDH1A1 inh: inconclusive; HPGD inh: inconclusive; PNC inhibitor: inconclusive

How did CCOC(=O)c1cc2c(nc1N)CC(C)(C)OC2 do in these assays?
LMNA splice mod: -7.6%; KinaseGlo FLuc: 0.6%; ALDH1A1 inh: inconclusive; HPGD inh: inconclusive; PNC inhibitor: 3.6

What do the screens show for `O=C(NCc1ccccc1)c1nc(-c2ccc(Cl)cc2)n2c1CCCCC2`?
LMNA splice mod: -17.4%[46 µM]

Results for Cc1ccc(CC(Cc2nc3ccccc3[nH]2)c2nc3ccccc3[nH]2)cc1 (stereo not drawn) ?
KinaseGlo FLuc: -1.4%; ALDH1A1 inh: 4.6%; HPGD inh: -11.6%

What do the screens show for `COc1ccc(/C=N/n2c(SC)nnc2-c2ccccc2)c(OC)c1OC`?
LMNA splice mod: inconclusive; KinaseGlo FLuc: -1.6%; ALDH1A1 inh: inconclusive; HPGD inh: inconclusive; PNC inhibitor: -124.6*

Results for C[C@@H](C(=O)Nc1ccc2ccccc2c1)[C@@H]1C[C@@]1(C)[C@@H](NS(=O)(=O)c1ccc(-c2ccccc2)cc1)c1ccccc1 ?
KinaseGlo FLuc: -1.3%; ALDH1A1 inh: 2.0%; HPGD inh: -13.7%

What do the screens show for `CC(=O)N1CCc2cc(S(=O)(=O)NC(Cc3ccccc3)C(=O)Nc3cc(C)ccn3)ccc21` (stereo not drawn)?
LMNA splice mod: -1.8%; KinaseGlo FLuc: -0.1%; ALDH1A1 inh: 10µM*; HPGD inh: -10.9%; PNC inhibitor: -6.2

Results for Cc1cc(C)cc(NC(=O)CCC(=O)Nc2cc(C)on2)c1 ?
LMNA splice mod: -9.5%; KinaseGlo FLuc: 1.7%; ALDH1A1 inh: -2.6%; HPGD inh: -16.5%; PNC inhibitor: -100.0*

What do the screens show for `CCC(=O)N1c2ccccc2CC1C(=O)NCCc1ccc(SC)cc1` (stereo not drawn)?
LMNA splice mod: -20.4%[46 µM]

What do the screens show for `O=C(N/N=C\c1cccc(Cl)c1)c1n[nH]c2c1CCCC2`?
LMNA splice mod: inconclusive; KinaseGlo FLuc: -8.1%; ALDH1A1 inh: inconclusive; HPGD inh: -7.7%; PNC inhibitor: -24.0

What do the screens show for `COc1ccc(C2SCCN2C(=S)Nc2ccc(Cl)cc2)cc1` (stereo not drawn)?
LMNA splice mod: inconclusive; KinaseGlo FLuc: 1.4%; ALDH1A1 inh: inconclusive; HPGD inh: inconclusive; PNC inhibitor: 26.1

How did OC(c1cccc(OCc2ccccc2)c1)c1nnc(-c2ccccc2)o1 (stereo not drawn) do in these assays?
LMNA splice mod: inconclusive; KinaseGlo FLuc: 1.1%; ALDH1A1 inh: 5.6%; HPGD inh: inconclusive; PNC inhibitor: inconclusive

Results for CC1CC(C)CN(C(=O)CCCn2c(=S)[nH]c3ccccc3c2=O)C1 (stereo not drawn) ?
LMNA splice mod: -1.1%; KinaseGlo FLuc: 0.5%; ALDH1A1 inh: inconclusive; HPGD inh: 25.1µM*; PNC inhibitor: -10.2

Results for COc1ccc(-n2c(CNc3ccc(C)cc3)nnc2SCc2ccccc2)cc1 ?
LMNA splice mod: inconclusive; KinaseGlo FLuc: 2.3%; ALDH1A1 inh: -7.6%; HPGD inh: -20.9%; PNC inhibitor: inconclusive

How did O=C(CN1C(=O)C(=O)c2ccccc21)OCN1C(=O)c2ccccc2C1=O do in these assays?
LMNA splice mod: 6.0%[46 µM]; KinaseGlo FLuc: -2.6%; ALDH1A1 inh: 3.9%

What do the screens show for `S=c1[nH]nc(-c2ccco2)n1/N=C/C=C/c1ccco1`?
LMNA splice mod: -20.9%; KinaseGlo FLuc: 1.2%; ALDH1A1 inh: -8.3%; HPGD inh: 14.1µM*; PNC inhibitor: inconclusive

Results for Cc1cc(/C=N/NC(N)=S)c(C)n1-c1ccc(Cl)cc1 ?
LMNA splice mod: -3.0%; KinaseGlo FLuc: 0.6%; ALDH1A1 inh: 31.6µM*; HPGD inh: -11.5%; PNC inhibitor: 84.1

How did COc1cccc(C(=O)Nc2cccc(-c3cn4ccsc4n3)c2)c1OC do in these assays?
LMNA splice mod: -20.6%[46 µM]

What do the screens show for `O=C(/C=C/c1ccccc1[N+](=O)[O-])NC1CCCC1`?
KinaseGlo FLuc: 0.8%; ALDH1A1 inh: 14.1µM*

Results for Cc1cc2cc(CNC(=O)c3cccc([N+](=O)[O-])c3)ccc2n1C ?
LMNA splice mod: inconclusive; KinaseGlo FLuc: -0.3%; ALDH1A1 inh: inconclusive; HPGD inh: inconclusive; PNC inhibitor: 10.2

Results for CCSc1nc2c(c(=O)[nH]c(=O)n2C)n1C/C=C(/C)Cl ?
LMNA splice mod: 3.3%; KinaseGlo FLuc: -5.5%; ALDH1A1 inh: 14.1µM*; HPGD inh: inconclusive; PNC inhibitor: 27.9

How did COc1ccc(CNC(=S)N/N=C/c2ccc(OC)c(OC)c2)cc1 do in these assays?
LMNA splice mod: inconclusive; KinaseGlo FLuc: -6.3%; ALDH1A1 inh: inconclusive; HPGD inh: 22.4µM*; PNC inhibitor: 40.5

Results for O=C(Nc1ccccc1)N1CCC2(CC1)CCN(C(=O)c1ccncc1)CC2 ?
KinaseGlo FLuc: -4.2%; ALDH1A1 inh: 3.4%; HPGD inh: -2.0%

How did CCN1CCC(O)([C@H](C(=O)O)c2ccccc2)CC1 do in these assays?
KinaseGlo FLuc: -1.1%[7.66 µM]; ALDH1A1 inh: -15.2%[13.5 µM]; HPGD inh: 0.6%
